Source: PubChem BioAssay (NCATS)
Records with an inconclusive call do not appear. The source made the active and inactive calls. Unless noted, the call rests on the fitted dose curve; in most records, active means well fitted curve in either direction with a large enough effect (not every such curve was filed as active); inconclusive means small, poorly fitted or top-dose-only effect, or another doubt; inactive means flat fitted curve, though single readings scatter.

Columns and labels:
[1] = AP1 Signaling Pathway (AID 357); conditions: ME-180 AP-1-bla reporter, EGF-induced, beta-lactamase ratio, 5 h; at 17.2 µM (top of the series) unless noted; further: on the % scale 0 is the no-effect control and ±100 the full control effect
Outline: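 ME-180 cells with beta-lactamase reporter under AP-1 response element, stimulated with EC50 EGF; compounds tested in titration series, 5 h at 37 °C. CCF4 substrate added 2.5 h at room temperature; 460/530 nm emission ratio gave %activity and AC50.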

[2] = NFAT Signaling Pathway (AID 444); conditions: Jurkat NFAT-bla M1, carbachol, beta-lactamase ratio, 5 h; at 17.2 µM (top of the series) unless noted;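 further: carbachol stimulus at about its EC50 of 1 µM final; on the % scale 0 is the no-effect control and ±100 the full control effect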
Outline: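 Read-out: CCF4 FRET ratio (460 nm/530 nm) after 1 h RT dye loading, used for %activity and AC50 from titration series. Cells: Jurkat NFAT-β-lactamase/M1 line, treated with compound plus 1 uM carbachol for 5 h, 37 °C.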

[3] = Stat Signaling Pathway (AID 446); conditions: ME-180 SIE beta-lactamase reporter, IL-6 stimulated, 5 h; at 17.2 µM (top of the series) unless noted;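 further: ME-180 cervical cancer cells given 40 pM IL-6 alongside compound; SIE-controlled beta-lactamase reporter measured as 460/530 nm FRET emission ratio; on the % scale 0 is the no-effect control and ±100 the full control effect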
Outline: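 ME-180 SIE-bla cells; overnight plating; cpd + IL-6 40 pM, 5 h, 37 C; LiveBLAzer 2.5 h RT; 460/530 nm emission ratio. Normalized to 300 pM IL-6 and 125 nM JAK inhibitor controls.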

[4] = biological target: Glucocorticoid receptor (Homo sapiens) (UniProt P04150); experiment: GR-GFP Redistribution (AID 450;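 active means compounds whose dose series gives a full or clear partial fitted curve of increased nuclear translocation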; further: potency means the concentration at half of the fitted maximal effect)
[5] = qHTS Assay for Identification of Small Molecule Agonists for Hypoxia Response Element Signaling Pathway (AID 914; active means well fitted activation curve with a large enough effect in the signal ratio, with a control signal flat, not every such curve was filed as active; the % refers to the signal ratio; further: % of control where 0% means no effect); conditions: ME-180 (cervical carcinoma) HRE-bla reporter, beta-lactamase ratio, CoCl2, 17 h; activation: hits give high values
Outline: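 A beta-lactamase reporter under hypoxia response element control in ME-180 cells served as the system. Compound titrations plus EC50 CoCl2 ran 17 h at 37 degrees Celsius; AC50 values were fitted from %Activity.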

[6] = biological target: 3',5'-cyclic-AMP phosphodiesterase 4B (Homo sapiens) (UniProt Q07343); experiment: qHTS Assay for Inhibitors of PDE-IV (AID 607; active means well fitted activation curve with a large enough effect in the main read-out, with a control signal flat, not every such curve was filed as active; further: % of control where 0% means no effect)
Outline: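 ACTOne HEK293 cells carry a modified cAMP-gated CNG channel and express endogenous PDE4; plated 1000 cells/well, compounds up to 22.9 uM final. Membrane-potential dye fluorescence (ex 535/em 590) was read; parental cells received 10 uM forskolin + 100 uM RO 20-1724.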

[7] = qHTS Assay for Identification of Small Molecule Agonists for Thrombopoietin (TPO) Signaling Pathway (AID 917; active means well fitted curve in the direction sought with a large enough effect; an effect the other way counts as inactive or inconclusive; further: on the % scale 0 is the no-effect control and ±100 the full control effect)
Outline: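 We measured Glycoprotein IIb promoter–luciferase output in IL-3-starved Ba/F3 murine cells expressing the human TPO receptor after 24 hrs at 37 C with compounds and 26 pM TPO.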

[8] = biological target: Pyruvate kinase (Leishmania mexicana) (UniProt Q27686); experiment: qHTS Validation Assay for Inhibitors of Leishmania Mexicana Pyruvate Kinase (AID 945; active means well fitted curve in the direction sought with a large enough effect; an effect the other way counts as inactive or inconclusive;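 further: 0% = DMSO only neutral control wells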)
Outline: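 Compounds are tested as eight-point concentration series. Reactions contain 0.2 nM LmPYK E451W, 0.5 mM PEP, 0.1 mM ADP, 7 mM MgCl2 and 50 mM KCl at pH 7.2, run 1 h at room temperature, then read by PKLight luminescence.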

[9] = biological target: Pyruvate kinase PKM (Homo sapiens) (UniProt P14618); experiment: qHTS Assay for Activators of Human Muscle Pyruvate Kinase (AID 954; active means well fitted curve in the direction sought with a large enough effect, not every such curve was filed as active;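 further: 0% = uninhibited enzyme and -100% = no enzyme or full thiadiazolimine inhibition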)
Outline: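 Luminescence from a luciferase ATP-detection/stop reagent reported PKM2 activity. Reactions contained 0.1 nM purified human enzyme, 0.5 mM PEP, 0.1 mM ADP and 7 mM MgCl2 at pH 7.2, run 1 h at RT.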

[10] = biological target: Alpha-galactosidase A (Homo sapiens) (UniProt P06280); experiment: Counterscreen for Glucocerebrosidase Inhibitors: qHTS Assay for Human alpha-Galactosidase at pH 4.5 (AID 992; active means well fitted curve in the direction sought with a large enough effect; an effect the other way counts as inactive or inconclusive; further: 0% is about no effect)
Outline: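 Enzyme at 2 nM final was combined with compound (0.7 nM to 77 uM) and 80 uM 4-methylumbelliferyl alpha-D-galactopyranoside in 50 mM citric acid, 0.005% Tween-20, pH 4.5. After 20 min at room temperature, fluorescence was read (Ex 365/Em 440 nm); AC50 came from Hill fits.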

[11] = biological target: alpha-glucosidase (Oryza sativa, rice) (UniProt Q653V4); experiment: Counterscreen for Glucocerebrosidase Inhibitors: qHTS Assay for Rice alpha-Glucosidase at pH 5.0 (AID 997; active means well fitted curve in the direction sought with a large enough effect; an effect the other way counts as inactive or inconclusive;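 further: 0% = full activity with enzyme and -100% = basal without enzyme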)
Outline: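 Rice alpha-glucosidase (4 nM final) with 400 uM 4-methylumbelliferyl-alpha-D-glucopyranoside in citrate buffer pH 5.0, 20 min at room temperature, stopped at pH 10; fluorescence 365/440 nm, compounds 0.7 nM–77 uM, AC50 from Hill fits.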

Glucocorticoid receptor (Homo sapiens), sequence (P04150 whole entry, looked up): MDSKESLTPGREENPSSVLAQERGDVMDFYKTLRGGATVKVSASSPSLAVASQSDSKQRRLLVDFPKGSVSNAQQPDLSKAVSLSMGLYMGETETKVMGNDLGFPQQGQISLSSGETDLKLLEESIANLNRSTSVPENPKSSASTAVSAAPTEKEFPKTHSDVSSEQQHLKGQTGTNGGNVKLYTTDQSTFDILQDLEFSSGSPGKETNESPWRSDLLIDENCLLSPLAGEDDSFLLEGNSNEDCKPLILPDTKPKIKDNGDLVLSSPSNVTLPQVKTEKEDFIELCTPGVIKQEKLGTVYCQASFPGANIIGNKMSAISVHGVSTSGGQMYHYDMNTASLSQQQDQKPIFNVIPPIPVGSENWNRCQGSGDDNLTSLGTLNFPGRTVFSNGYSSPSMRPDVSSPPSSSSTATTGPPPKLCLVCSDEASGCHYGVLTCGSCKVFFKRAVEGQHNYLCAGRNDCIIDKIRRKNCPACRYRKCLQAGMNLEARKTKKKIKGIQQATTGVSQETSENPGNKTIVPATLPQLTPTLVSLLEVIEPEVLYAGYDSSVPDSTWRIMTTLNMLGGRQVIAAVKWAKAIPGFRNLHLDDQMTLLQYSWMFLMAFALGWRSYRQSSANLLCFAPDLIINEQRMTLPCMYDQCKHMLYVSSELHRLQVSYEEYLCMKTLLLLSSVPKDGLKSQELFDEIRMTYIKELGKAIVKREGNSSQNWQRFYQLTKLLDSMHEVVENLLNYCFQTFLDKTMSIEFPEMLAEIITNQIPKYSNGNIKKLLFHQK
Pyruvate kinase PKM (Homo sapiens), sequence (P14618 whole entry, looked up): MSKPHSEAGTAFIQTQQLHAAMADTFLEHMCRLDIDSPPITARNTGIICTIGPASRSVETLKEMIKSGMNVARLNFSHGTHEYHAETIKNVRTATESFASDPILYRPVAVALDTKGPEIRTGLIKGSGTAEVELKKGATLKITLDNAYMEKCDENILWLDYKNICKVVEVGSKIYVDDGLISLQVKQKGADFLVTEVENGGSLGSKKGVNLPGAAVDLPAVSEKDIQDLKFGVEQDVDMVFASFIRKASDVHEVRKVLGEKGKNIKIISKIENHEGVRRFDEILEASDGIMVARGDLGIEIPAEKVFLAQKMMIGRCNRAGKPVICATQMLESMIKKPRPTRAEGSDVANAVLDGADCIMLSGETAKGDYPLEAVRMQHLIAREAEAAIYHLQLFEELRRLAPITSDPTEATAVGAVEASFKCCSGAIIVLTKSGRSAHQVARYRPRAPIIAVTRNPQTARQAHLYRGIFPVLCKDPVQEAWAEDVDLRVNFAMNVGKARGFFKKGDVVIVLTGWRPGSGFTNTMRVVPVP
Alpha-galactosidase A (Homo sapiens), sequence (P06280 whole entry, looked up): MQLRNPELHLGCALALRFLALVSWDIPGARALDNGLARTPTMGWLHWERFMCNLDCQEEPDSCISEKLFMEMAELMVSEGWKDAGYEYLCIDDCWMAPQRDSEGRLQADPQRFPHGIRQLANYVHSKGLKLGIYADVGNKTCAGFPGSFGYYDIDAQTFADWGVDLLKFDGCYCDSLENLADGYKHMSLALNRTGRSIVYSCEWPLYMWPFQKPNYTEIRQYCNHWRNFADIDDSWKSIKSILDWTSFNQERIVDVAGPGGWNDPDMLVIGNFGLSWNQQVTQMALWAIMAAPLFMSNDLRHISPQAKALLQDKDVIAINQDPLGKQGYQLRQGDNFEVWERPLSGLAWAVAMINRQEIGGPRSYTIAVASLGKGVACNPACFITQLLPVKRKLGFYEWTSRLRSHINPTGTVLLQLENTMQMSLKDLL
3',5'-cyclic-AMP phosphodiesterase 4B (Homo sapiens), sequence (Q07343 whole entry, looked up): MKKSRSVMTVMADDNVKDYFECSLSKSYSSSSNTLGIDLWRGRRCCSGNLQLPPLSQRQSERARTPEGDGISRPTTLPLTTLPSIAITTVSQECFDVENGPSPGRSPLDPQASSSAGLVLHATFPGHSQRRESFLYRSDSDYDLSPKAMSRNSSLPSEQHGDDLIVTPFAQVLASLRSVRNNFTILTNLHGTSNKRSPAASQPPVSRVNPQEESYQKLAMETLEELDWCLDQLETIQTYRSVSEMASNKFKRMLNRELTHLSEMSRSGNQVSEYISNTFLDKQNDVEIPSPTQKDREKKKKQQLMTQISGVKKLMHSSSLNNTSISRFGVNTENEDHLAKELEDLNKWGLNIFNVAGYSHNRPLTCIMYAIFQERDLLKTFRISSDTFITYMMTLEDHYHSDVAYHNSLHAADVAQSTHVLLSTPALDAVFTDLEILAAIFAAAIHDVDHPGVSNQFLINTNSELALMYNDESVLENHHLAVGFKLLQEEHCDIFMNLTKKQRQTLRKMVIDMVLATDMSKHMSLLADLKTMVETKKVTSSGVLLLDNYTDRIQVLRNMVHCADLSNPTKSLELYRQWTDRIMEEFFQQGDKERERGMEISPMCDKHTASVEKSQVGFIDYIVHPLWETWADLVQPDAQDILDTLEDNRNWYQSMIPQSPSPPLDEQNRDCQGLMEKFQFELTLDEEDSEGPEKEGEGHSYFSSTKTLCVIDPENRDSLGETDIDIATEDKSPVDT
Pyruvate kinase (Leishmania mexicana), sequence (Q27686 2-499 E452W): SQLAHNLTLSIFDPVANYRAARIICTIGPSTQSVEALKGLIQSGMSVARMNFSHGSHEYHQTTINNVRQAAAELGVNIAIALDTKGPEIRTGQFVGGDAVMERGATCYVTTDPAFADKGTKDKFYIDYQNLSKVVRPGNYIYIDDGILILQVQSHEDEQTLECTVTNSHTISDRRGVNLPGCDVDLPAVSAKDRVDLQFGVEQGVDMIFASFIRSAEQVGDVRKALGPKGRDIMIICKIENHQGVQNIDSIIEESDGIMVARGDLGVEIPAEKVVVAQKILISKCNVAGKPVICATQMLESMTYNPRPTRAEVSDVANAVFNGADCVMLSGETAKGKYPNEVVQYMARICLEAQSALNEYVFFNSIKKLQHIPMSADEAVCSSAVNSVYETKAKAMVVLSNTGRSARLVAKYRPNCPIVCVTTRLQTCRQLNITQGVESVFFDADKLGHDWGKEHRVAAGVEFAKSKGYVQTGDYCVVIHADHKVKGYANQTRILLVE

CCOC(=O)c1c(CNCCN(CC)CC)n(C)c2cc(Br)c(OC)cc12
inactive: activity change, negative = inhibition [1] 5.94% | activity change, negative = inhibition [2] 5.36% | activity, negative = inhibition [3] -6.2% | Potency [4] > 20.6 µM | activation [5] -9.75%

NC(=O)CSc1nc(N)c2c3c(sc2n1)CCCCC3
inactive: activity change, negative = inhibition [1] -2.28% | activity change, negative = inhibition [2] -8.37% | activity, negative = inhibition [3] -4.35% | Potency [4] > 20.6 µM | activation [5] -10.3%

CCc1nc(NCC2CCCO2)c(C#N)c2c1COC(C)(C)C2 (stereo not drawn)
inactive: activity change, negative = inhibition [1] -25.1% | activity change, negative = inhibition [2] -16.2% | activity, negative = inhibition [3] -2.2% | Potency [4] > 20.6 µM | activation [5] -11.3%

CN1[C@@H]2CC(OC(=O)[C@@H](CO)c3ccccc3)C[C@H]1[C@H]1O[C@H]12 (stereo partly drawn)
inactive: activity change, negative = inhibition [1] 4.86% [at 38 µM] | activity, negative = inhibition [3] 13.4% [at 38 µM] | Potency [6] | Potency [7] | Potency [8] | outcome [9] | outcome [10] | outcome [11]
active: activity change, negative = inhibition [2] -57.6% [at 38 µM]

COC(=O)C1=C(N)Oc2cc(C)[nH]c(=O)c2C1c1ccncc1 (stereo not drawn)
inactive: activity change, negative = inhibition [1] -8.66% | activity change, negative = inhibition [2] 2.47% | activity, negative = inhibition [3] -7.56% | Potency [4] > 20.6 µM | activation [5] 2.44%

COc1ccc(C2C(C#N)=C(N)Oc3n[nH]c(C)c32)cc1CSc1ccccn1 (stereo not drawn)
inactive: activity change, negative = inhibition [1] -15.2% | activity change, negative = inhibition [2] 13.4% | activity, negative = inhibition [3] -27.9% | Potency [4] > 20.6 µM | activation [5] -21.4%

COc1ccc(CCn2c(=N)c(C#N)cc3c(=O)n4ccccc4nc32)cc1
inactive: activity change, negative = inhibition [1] -1.65% | activity change, negative = inhibition [2] -0.836% | activity, negative = inhibition [3] 3.03% | Potency [4] > 20.6 µM | activation [5] 22.3%

CCOC(=O)C(C(=O)OCC)N(C#N)c1nc(SC)nc(N(C)C)n1
inactive: activity change, negative = inhibition [1] -8.06% | activity change, negative = inhibition [2] -23.5% | activity, negative = inhibition [3] -8.92% | Potency [4] > 20.6 µM | activation [5] -11.1%

COc1ccccc1C1/C(=C(\O)c2ccc3c(c2)OCCO3)C(=O)C(=O)N1CCCN(C)C (stereo not drawn)
inactive: activity change, negative = inhibition [1] 8.19% | activity change, negative = inhibition [2] -5.11% | activity, negative = inhibition [3] 4.48% | Potency [4] > 20.6 µM | activation [5] -1.93%

C=CCc1cccc(/C=N/c2ncn[nH]2)c1O
inactive: activity change, negative = inhibition [1] -5.91% | activity change, negative = inhibition [2] -19.8% | activity, negative = inhibition [3] 5.03% | Potency [4] > 20.6 µM | activation [5] 26.2%

CC(=O)CCn1c(=O)n(CCC(C)=O)c(=O)n(CCC(C)=O)c1=O
inactive: activity change, negative = inhibition [1] 5.12% | activity change, negative = inhibition [2] 6.61% | activity, negative = inhibition [3] -1.84% | Potency [4] > 20.6 µM | activation [5] 11.1%

Cc1cccc(-n2ncc3c(NCc4ccco4)ncnc32)c1
inactive: activity change, negative = inhibition [1] -15.1% | activity change, negative = inhibition [2] -12.4% | activity, negative = inhibition [3] -20.3% | Potency [4] > 20.6 µM | activation [5] 8.46%

O=C1C2ON(c3ccccc3)C(c3cccnc3)C2C(=O)N1Cc1ccccc1 (stereo not drawn)
inactive: activity change, negative = inhibition [1] -15.2% | activity change, negative = inhibition [2] -1.42% | activity, negative = inhibition [3] -8.95% | Potency [4] > 20.6 µM | activation [5] 1.83%

Cc1cc(C)n(C(=O)CN2C(=O)CCC2=O)n1
inactive: activity change, negative = inhibition [1] 14.2% | activity change, negative = inhibition [2] 0.324% | activity, negative = inhibition [3] 3.71% | Potency [4] > 20.6 µM | activation [5] 6.68%

CC(=O)Nc1ccccc1O
inactive: activity change, negative = inhibition [1] 0.55% | activity change, negative = inhibition [2] 16% | activity, negative = inhibition [3] 2.83% | activation [5] 8.91%

CCSC(SCC)[C@H](O)[C@@H](O)[C@H](O)[C@H](O)CO
inactive: activity change, negative = inhibition [1] -0.356% | activity change, negative = inhibition [2] 8.22% | activity, negative = inhibition [3] 10.1% | Potency [4] > 20.6 µM | activation [5] 9.48%

Cn1ccnc1SCCC#N
inactive: activity change, negative = inhibition [1] -0.27% | activity change, negative = inhibition [2] -6.48% | activity, negative = inhibition [3] 5.85% | Potency [4] > 20.6 µM | activation [5] 14%

CNc1ccccc1-c1nc2ccccc2n(C)c1=O
inactive: activity change, negative = inhibition [1] 11.2% | activity change, negative = inhibition [2] -2.49% | activity, negative = inhibition [3] 12% | Potency [4] > 20.6 µM | activation [5] -4.3%

Cn1c2c(c(=O)n(C)c1=O)C(NC(=O)C(C)(C)C)(C(F)(F)F)C(=O)N2 (stereo not drawn)
inactive: activity change, negative = inhibition [1] -5.62% | activity change, negative = inhibition [2] -2.4% | activity, negative = inhibition [3] 6.52% | Potency [4] > 20.6 µM | activation [5] 8.6%
